Many of the other results were omitted from the sample, so hits are more common in it than they were.
Tgondii IFNg: T. gondii growth inhibition under IFN-gamma; AID 1259416; activity change, negative = inhibition, % (concentration not given with the values); 69,000 compounds, 3.8% hits; Toxoplasma gondii growth in IFN-gamma-treated host cells; active compounds read low; in the data active = activity change below about -70%, passing the limit was not always enough;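 also: host cells are HeLa cells infected with Toxoplasma gondii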
* marks the source's active call; other numbers are inactive results; i = inactive; ! = repeats disagree.

SMILES	Tgondii IFNg
COc1cccc(CNC(=O)c2cc3c(s2)CCN3C(=O)c2ccccc2)c1	-100*
COc1cc(C(=O)Nc2ccc(-c3nc(-c4ccc(C)cc4)co3)cc2)cc(OC)c1OC	16
COc1ccc2cc1Oc1ccc(cc1)C[C@H]1c3c(cc4c(c3Oc3cc5c(cc3OC)CCN(C)[C@@H]5C2)OCO4)CCN1C	-5
CCCc1cnc(-c2ccc(OC)nc2)nc1	360
Cc1ccc(S(=O)(=O)N2CCN(Cc3cc4n(n3)CCNC4)CC2)cc1	-3
CCOc1cccc(C2c3[nH]c4ccccc4c3CCN2C(=O)CCc2ccccc2)c1 (centres undefined)	i
O=C(c1cccc(CC2CCNCC2)c1)N1[C@@H]2CC[C@H]1CC(O)C2 (some centres undefined)	-50
Cc1ccc(C(=O)NCCCNC(=O)c2cccc(Cl)c2)cn1	-4
COc1ccc(C2=NC3(CCN(C(C)=O)CC3)NC(c3cc(Cl)ccc3O)C2)cc1 (centres undefined)	-62
CCOc1ccc(-c2nc(CN(c3ccccc3)S(=O)(=O)c3cccs3)c(C)o2)cc1OC	-46
O=C(CC1CCCC1)NC1CCC2(CCC(=O)N2)CC1 (centres undefined)	174
O=C(COc1ccc(Cl)cc1)N1CCC2(CC1)Nc1ccc(Cl)cc1-n1cccc12	70
CC(C)(N)C(=O)N1CCCC(c2cc(Nc3cccc(F)c3)nc(-c3cccnc3)n2)C1 (centres undefined)	-82*
O=C(c1ccn(-c2ccc3ccc(-c4ccccc4)cn23)n1)N1CCCO1	31
Cc1ccc(C(NC(=O)c2cc(CN3CCOCC3)c(C)o2)c2ccncc2)cc1C (centres undefined)	-3
COCCN1C(=O)CCc2cc(NC(=O)c3cncc(Br)c3)ccc21	1
O=C(c1ccccc1)N1CCc2c([nH]c3ccccc23)C1c1ccc(F)cc1 (centres undefined)	-85*
CC1CC(C)CN(C(=O)c2nc(-c3cccc(F)c3)n3c2CCCCC3)C1 (centres undefined)	-54
Cc1ncc(Sc2ccc(Cl)cc2)c(-c2ccc(Cl)cc2)n1	22
Cc1ccc(CCNc2nc(-c3nnc(-c4ccccc4)o3)nc3ccccc23)cc1	-14
CCCC(=O)Nc1ccc2c(c1)C(=O)N(C)C[C@@H](OC)[C@H](C)CN(Cc1cc(-c3ccccc3)on1)[C@H](C)CO2	-81*
CCOC(=O)C1CCN(C(=O)c2nc(-c3ccc(Cl)cc3)n3c2CCCCC3)CC1	-69
CCCCN(Cc1ccco1)c1nc(-c2ccc(OC)cc2)nc2ccccc12	0
COc1ccc2c(c1)NC1(CCN(C(=O)Nc3ccc(Br)c(C)c3)CC1)c1cccn1-2	66
CCc1ccc(NC(=O)C(=O)NCCc2sc(-c3ccc(F)cc3)nc2C)cc1	32
SMILES	Tgondii IFNg
COc1cc2c(cc1-c1nccn1Cc1ccc(S(N)(=O)=O)cc1)CCC2	-6
Cc1ccc(NC(=O)N2CCC(c3nc(C(=O)N4CCCC4)c(C)o3)CC2)cc1	-41
Cc1nc(-c2ccc(Cl)cc2)sc1-c1csc(-c2ccc(Cl)cc2)n1	-15
COc1ccc(-c2nc3c(s2)CN(S(=O)(=O)c2ccc(CC(C)C)cc2)CC3)cc1	11
c1cnc(OC2COC3(CCN(c4ncccn4)C3)C2)nc1 (centres undefined)	5
Nc1cc(-c2ccc(Cl)cc2)nc(N)n1	100
COc1ccc(-c2noc(-c3ccc(N4CCC(N5CCCCC5)CC4)nc3)n2)cc1	-29
O=S1(=O)Cc2cnc(NCC3CC3)nc2[C@H]2CN(Cc3ccc(F)cc3)C[C@@H]21	-7
Cn1c(-c2ccccc2)cnc1NC(=O)c1nonc1N	-104*
CN(C)C[C@@]12COC[C@@H]1CN(Cc1ccc3c(c1)OCO3)C2	-26
CCCC(=O)N(Cc1ccccc1)Cc1nc(C)ncc1-c1ccncc1	21
CSc1ccc2c(c1)N(CCC1CCCCN1C)c1ccccc1S2 (centres undefined)	-95*!
CCOc1ccc(CNC(=O)Cn2ncc3c(N4CCCCCC4)ncnc32)cc1OCC	76
O=C(C1CCCCO1)N1CCc2[nH]nc(-c3ccc(-c4ccccc4)cc3)c2C1 (centres undefined)	-40
Cc1nc(CCNc2nc(-c3cccnc3)nc3c2CCNC3)sc1C	136
O=C1CCC(=O)N1c1ccc(C(=O)N2CCCCC2CN2CCCCCC2)cc1 (centres undefined)	-6
COc1ccc(-c2nccn2CCc2ncccc2C)c(C)c1C	6
O=C(O)c1cc(C2CC2)nc2ccc(-c3cccc4c3CCNC4)cc12	2
Cc1cccc(C)c1NC(=O)C(=O)NCCc1csc(-c2cccc(F)c2)n1	25
Cc1ccc(CSc2nnc3c(n2)[nH]c2ccc(Br)cc23)cc1	-80*
Cc1ccccc1S(=O)(=O)N1CCCn2nc(C(=O)N3CCCC3)cc2C1	1
COc1ccc(C(=O)NCCc2csc(-c3ccc(Cl)cc3)n2)c(OC)c1	-85*
Cc1c(C(=O)N2CCCCC2)oc2ccc3c(c12)C(O)CC1(CCCCC1)O3 (centres undefined)	-112*
CS(=O)(=O)N1CCO[C@]2(CCC[C@@H]2COCc2ccccn2)C1	-25
CCC(=O)N1CCCC(c2cc(C(F)(F)F)c3c(=O)n(C)c(=O)n(C)c3n2)C1 (centres undefined)	-79*
SMILES	Tgondii IFNg
C[C@]12CC[C@@H]3c4ccc(O)cc4C[C@@H](CCCCCCCCCS(=O)CCCC(F)(F)C(F)(F)F)[C@H]3[C@@H]1CC[C@@H]2O (some centres undefined)	-78*
O=C(O)CCCOc1ccc(F)cc1F	-21
CSc1ccccc1NC(=O)N1CCC2(CC1)CNC(=O)C2	-6
O=c1[nH]n(CCO)c(=O)c2cccnc12	77
COc1ccc(-c2nc(C)c(CCNS(=O)(=O)c3ccc(Oc4ccccc4)cc3)s2)cc1OC	-97*
COc1cccc(OCCN2CCN(c3ncnc4c3CCNC4)CC2)c1	-53
CSc1ccc(C2c3[nH]c4ccccc4c3CCN2C(=O)c2cccnc2)cc1 (centres undefined)	468
CCc1ccc(CNC(=O)c2nnn(Cc3nc(-c4cccc(C)c4)oc3C)c2C)cc1	-80*
C[C@@H]1CN([C@@H](C)CO)C(=O)CCCn2nncc2CO[C@H]1CN(C)C(=O)Nc1ccccc1C(F)(F)F	39
CCN1CCC2(CC1)OC(=O)C(C)=C2C(=O)N1CCN(c2ccc(Cl)cc2)CC1	11
COCC(=O)N1CCCn2nnc(Cn3cccc3)c2C1	9
COc1c(O)cc2oc3cc(O)c(CC=C(C)C)c(O)c3c(=O)c2c1CC=C(C)C	-71*
O=C(COc1ccccc1)N1CCC2(CC1)Nc1cc(F)ccc1-n1cccc12	52
Cc1ccc(NC(=O)c2nc(Nc3ccccc3)c3ccccc3n2)c(C)c1	-41
O=C(NCCc1c[nH]c2ccc(Cl)cc12)c1cccs1	11
CCOCC1CN(CC2CCOCC2)Cc2ncn(C)c21 (centres undefined)	-43
C=CCN(CC#Cc1ccccc1)C(=O)c1cc(=O)n(C)c(=O)n1C	-38
CN(C)S(=O)(=O)N1CCC2(CCOCC2COCC2CC2)CC1 (centres undefined)	1
CCc1cccc(NC(=O)c2nc(Nc3ccccc3)c3ccccc3n2)c1	-72*
COC(=O)c1[nH]ncc1CN(C)Cc1ccc(-n2cccn2)cc1	-4
Cc1ccc(-c2nnc(-c3ccc4c(c3)OCO4)o2)cc1	113

Compound activity deposited in PubChem by Broad Institute.
